Experimental data published in PubChem BioAssay AID624483 (NMMLSC, 2012).
About 11,000 (3.1%) of roughly 360,000 compounds were called active. Another 2% or so got no clear call; they are omitted. Only a selection was taken, and actives are over-represented in it overall. Values without a mark were called inactive. No stated cut-off is given here; in the data, active means fluorescence intensity above about 16000; inconclusive means no clear call, values can overlap the other calls; inactive means below that.

Test: counter-screen for toxin protease inhibitors: compound fluorescence, primary screen, artefact control for toxin protease inhibitor project, biochemical, multiplex microsphere, HTS (AID 624483)
Details: compound autofluorescence counterscreen, microsphere flow cytometry; hits give high values

SMILES | fluorescence intensity
Cc1cc(C)n2nc(SCC(=O)NC(=O)NCc3ccco3)nc2n1 | 3150
COc1ccc(OC)c(NC(=S)N2CCc3ccccc3C2)c1 | 2080
COc1ccc(S(=O)(=O)N(C)CC(=O)Nc2ccc3c(c2)OCCO3)cc1OC | 3400
NC(=O)CC(NC(=O)Cc1cccc2ccccc12)c1ccc(NCc2cc(F)ccc2F)c([N+](=O)[O-])c1 (stereo not drawn) | 4100
CCOC(=O)C1CCN(Cc2nnc(-c3cccc(Br)c3)o2)CC1 | 3660
CS(=O)(=O)N(CC(=O)N1CCN(Cc2ccccc2)CC1)c1ccc2c(c1)OCCO2 | 23300 (active)
Cc1cc2c(c(=O)n1Cc1ccco1)C(c1ccccc1)C(C#N)=C(N)O2 (stereo not drawn) | 23400 (active)
Cc1ccc(CNC(=O)CSc2nnc3c(n2)[nH]c2ccc(F)cc23)cc1 | 5580
COc1ccccc1-c1cc(C(=O)N2CCCCC2)no1 | 4320
CCCC(NS(=O)(=O)c1ccc(OC)cc1)C(=O)O (stereo not drawn) | 20900 (active)
Cc1ccccc1Cn1c(C)c(C(=O)NCc2cccc(C(F)(F)F)c2)sc1=O | 5450
COc1cncc(-c2cnc3sc(NCCc4ccccn4)nn23)c1 | 3330
CC(C)(C)NC(=O)CN(Cc1cccs1)C(=O)CNS(=O)(=O)c1ccccc1 | 22000 (active)
Clc1ccc(-c2nnc(SCc3nc4ccccc4s3)o2)cc1 | 2530
CC(C)NC(=O)NNc1c(Cl)cncc1Cl | 3840
Cc1noc(C)c1COC(=O)Cn1c(C)nc2ccccc21 | 3460
N#Cc1ccccc1-n1c(N)c(C(=O)N2CCCC2)sc1=S | 9660
O=C(NCc1ccc(F)cc1)C(c1ccccc1)N(C(=O)c1csnn1)C1CC1 (stereo not drawn) | 2770
O=C(NC(=S)Nc1ccc(NC(=O)c2cccs2)cc1)c1ccc([N+](=O)[O-])cc1 | 8970
O=C(NCc1csc(-c2cccs2)n1)C1CC1 | 3880
Cc1[nH]c2ccccc2c1CCN(Cc1cccs1)C(=S)NC(C)(C)C | 4220

SMILES | fluorescence intensity
CCCCc1nnc(NC(=O)CSc2nc(C)cc(=O)[nH]2)s1 | 22200 (active)
Cc1ccc(-n2nc3cc(C)c(NC(=O)c4cccnc4)cc3n2)cc1 | 3240
O=C1/C(=C/c2ccc3c(c2)OCO3)Oc2cc(OCC(=O)N3CC(O)C[C@H]3C(=O)O)ccc21 (stereo partly drawn) | 5670
O=C(NC1CCCC1)C1c2ccccc2OCC(=O)N1CC(F)(F)F (stereo not drawn) | 6700
CN(C)S(=O)(=O)c1ccc(C(=O)NCCN=C2NS(=O)(=O)c3ccccc32)cc1 | 3720
O=C(CNS(=O)(=O)c1ccc(Br)s1)NCc1ccc2c(c1)OCO2 | 24800 (active)
O=C(Cc1csc(Nc2nc(=S)[nH]c3ccccc23)n1)NCCCN1CCN(c2cccc(Cl)c2)CC1 | 4240
Cc1ccc(N2C(=O)C3C(c4ccccc4)(C2=O)C3(c2ccccc2)c2ccccc2)cc1 (stereo not drawn) | 22200 (active)
COC(=O)C1=C(N)Oc2c(oc(CO)cc2=O)C1c1c(F)cccc1Cl (stereo not drawn) | 3610
COc1ccc(N(Cc2cc3ccc(C)cc3[nH]c2=O)S(=O)(=O)c2ccccc2)cc1 | 4310
Cc1ccc(C)c(NC(=S)NNC(=S)Nc2ccc(C(C)C)cc2)c1 | 3300
CN(C)C(CNC(=O)c1cccc(C#N)c1)c1ccco1 (stereo not drawn) | 3360
Cc1cc(S(=O)(=O)NCc2ccccn2)c(Cl)cc1Cl | 3790
Cc1ccsc1-c1cc(C(=O)O)c2c(ccc3ccccc32)n1 | 3620
CCN(CC(=O)Nc1ccc2c(c1)OCCO2)Cc1cc(=O)oc2cc(C)c(C)cc12 | 10100
OC[C@H]1O[C@@H](c2nc(-c3nc(-c4ccc(F)cc4)no3)cs2)[C@H](O)[C@@H](O)[C@H]1O | 4000
Cc1ccc(Nc2cc(=O)n(C3CCCCC3)c(=O)[nH]2)cc1C | 3080
CCOC(=O)CNC(=O)CN1C(=O)CCSc2ccccc21 | 20800 (active)
CCOC(=O)C1(S(=O)(=O)c2ccc(Cl)cc2)CCN(Cc2ccccc2)CC1 | 22200 (active)
O=C(CC1NCCNC1=O)Nc1cc(Cl)cc(Cl)c1 (stereo not drawn) | 7460
Cc1scc(C(=O)NNC(=S)NCC(C)C)c1C | 2420

SMILES | fluorescence intensity
CC(C)CCn1cnc2c1c(=O)n(CC(=O)NC(N)=O)c(=O)n2Cc1ccccc1 | 3800
S=C1SCN(CCN2CCOCC2)CN1Cc1ccccc1 | 24500 (active)
COc1ccc(CCN(C(=O)COc2ccccc2)c2nc(-c3ccccc3)cs2)cc1OC | 21300 (active)
c1ccc(CSc2nnc(-c3ccco3)c(-c3ccco3)n2)cc1 | 20900 (active)
Cc1nc2c(OCC(=O)C(C)(C)C)cccn2c1N(C)Cc1cccs1 | 2880
CCOC(=O)c1cccc(NC(=O)CCn2nnc3ccccc32)c1 | 4180
Cn1c(C(=O)NCCCN2CCCCC2)cc2sccc21 | 8510
Cc1cc(Br)cn2c(Cc3ccsc3)c(-c3ccc(C#N)cc3)nc12 | 4980
NC(c1csc(NC(=O)Nc2ccccc2Oc2ccccc2)n1)c1ccccc1Cl (stereo not drawn) | 3590
COc1c(C)cc(C(O)c2ncc(-c3cccc(C(F)(F)F)c3)[nH]2)cc1C (stereo not drawn) | 2880
Cc1cccc(OCCNC(=O)CSc2ccc(C(F)(F)F)cc2[N+](=O)[O-])c1 | 2620
Cc1oc(-c2cccc(Cl)c2)[n+]([O-])c1C | 3960
COc1ccc(C(O)c2nc(-c3ccc(OC)nc3)cs2)cc1 (stereo not drawn) | 3040
Cc1ccc(CC2(C)C(=O)Nc3ccc(OC(F)(F)F)cc32)cc1 (stereo not drawn) | 3690
O=C(c1ccco1)N1CCN(C(=O)C2c3ccccc3Oc3ccccc32)CC1 | 10300
CC(=O)c1ccc(S(=O)(=O)N2CCN(c3nc4c(C)c(C)ccc4cc3C#N)CC2)cc1 | 13000
CC(=O)N1CCN(C(=O)c2cc(-c3ccc(C)o3)nc3ccccc23)CC1 | 7930
O=C(NCc1cccnc1)C12CC3CC(CC(C3)C1)C2 | 3100
COc1ccc(C(N)c2csc(NC(=O)Nc3cccc(C(F)(F)F)c3)n2)cc1 (stereo not drawn) | 3490
Cc1ccc(S(=O)(=O)N2CCN(C(=O)CN3C(=O)NC(C)(c4ccc(Cl)cc4)C3=O)CC2)c(C)c1 (stereo not drawn) | 3900
COCc1cc(C)nc(SCC(=O)Nc2cccc(C)c2)c1C#N | 4220
